SENP8 block-1 – SENP8 (human) protease inhibition; Q96LD8; actives 0.64% (n = 360,000); inhibition, % at 20 µM; recombinant SENP8, Nedd8 substrate fluorescence; AID 602440; in the data active = inhibition mostly above about 40%, no sharp cut-off; inactive = mostly below about 27%
C8 TRAIL sens – caspase-8 TRAIL sensitization. NB7+C8 cells + TRAIL, ATPlite viability luminescence. actives 1% (n = 360,000). AID 624354. inhibition (viability loss, TRAIL sensitization), % at 10 µM;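 active = compounds causing at least 50% loss of cell viability in the single-dose screen, relative to plate controls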
PPC-1+TRAIL kill – PPC-1 cancer cell killing with TRAIL present | PPC-1 cells + TRAIL, ATPLite viability luminescence | cell killing (% activity), % at 4 µM or 5 µM | actives 0.41% (n = 220,000) | AID 1443;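 active = cell killing above 50% in the first pass at 4 µM, then a duplicate retest at 5 µM averaging 50% or more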;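 also: plate controls were cells with TRAIL plus DMSO for no effect and medium-only wells lacking cells for full effect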
SENP7 block – SENP7 protease inhibition; Q9BQF6; recombinant SENP7, Z-RLRGG-aminoluciferin luminescence, 40 min; inhibition, % at 5 µM; actives 1.5% (n = 330,000);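 active = inhibition above about 50% at the single test dose, limit read from the data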;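 also: plate controls were DMSO with enzyme for no effect and no enzyme buffer wells for full effect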
SENP6 block – blocks the human protease SENP6; Q9GZR1; Recombinant SENP6 catalytic domain, aminoluciferin luminescence; inhibition, % at 10 µM; actives 1.8% (n = 330,000); AID 2599;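 active = inhibition above about 50% at the single tested dose, limit read from the data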;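 also: plate controls were DMSO wells with enzyme for no effect and DMSO wells lacking enzyme for full effect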
Target sequence (Q9GZR1 628-1112 limits assumed): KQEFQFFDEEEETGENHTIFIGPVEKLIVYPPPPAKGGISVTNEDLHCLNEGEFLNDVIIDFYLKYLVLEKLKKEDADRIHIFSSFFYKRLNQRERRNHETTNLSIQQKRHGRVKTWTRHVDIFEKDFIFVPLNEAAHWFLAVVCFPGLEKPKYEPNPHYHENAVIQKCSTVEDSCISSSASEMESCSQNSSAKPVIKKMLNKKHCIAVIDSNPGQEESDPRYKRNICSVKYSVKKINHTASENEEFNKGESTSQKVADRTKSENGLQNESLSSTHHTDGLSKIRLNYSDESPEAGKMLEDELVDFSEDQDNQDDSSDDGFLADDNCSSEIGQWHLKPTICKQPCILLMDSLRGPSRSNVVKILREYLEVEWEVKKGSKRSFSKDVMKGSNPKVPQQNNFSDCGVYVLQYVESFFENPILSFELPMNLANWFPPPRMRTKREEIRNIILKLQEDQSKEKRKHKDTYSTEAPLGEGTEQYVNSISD
SENP8 block-2 – SENP8 protease inhibition; Q96LD8; purified SENP8, Z-RLRGG-aminoluciferin cleavage, luminescence; inhibition, % at 10 µM; actives 1.2% (n = 330,000); AID 2540; in the data active = inhibition above about 50%
SENP8 conf – human SENP8 inhibition, confirmed; inhibition, % at 12.5 µM; Recombinant SENP8, Z-RLRGG-aminoluciferin luminescence, 60 min; shares compounds with SENP7 block; actives 40% (n = 6,200);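 active = mean inhibition across replicates above about 50%, limit read from the data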
SENP6 conf – confirmation of human SENP6 protease inhibitors | AID 488915 | recombinant SENP6, Z-RLRGG-aminoluciferin luminescence | actives 58% (n = 6,200) | inhibition, % at 12.5 µM | shares compounds with SENP7 block
SENP7 conf – human SENP7 inhibition, confirmed; shares compounds with SENP7 block; recombinant SENP7, Z-RLRGG-aminoluciferin luminescence, 40 min; inhibition, % at 12.5 µM; actives 69% (n = 6,200); AID 488917
Casp3 select – selectivity test for SENP inhibitors: human caspase-3 inhibition; shares compounds with SENP7 block; inhibition, % at 12.5 µM; purified caspase-3, Z-DEVD-aminoluciferin luminescence, 60 min; actives 60% (n = 6,200);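 active = mean inhibition above about 50%, limit read from the data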;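 also: plate controls were enzyme with DMSO for no effect and wells without caspase-3 for full effect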
Target sequence (P42574 28-227 limits assumed): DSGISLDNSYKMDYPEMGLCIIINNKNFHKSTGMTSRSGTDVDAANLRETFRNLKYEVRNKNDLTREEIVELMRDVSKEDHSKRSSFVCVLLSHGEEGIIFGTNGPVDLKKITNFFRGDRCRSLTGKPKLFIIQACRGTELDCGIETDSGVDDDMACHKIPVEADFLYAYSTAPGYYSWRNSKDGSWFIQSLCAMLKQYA
Luc interf – counter-screen for SENP inhibitors: luminescence interference. Pre-incubated SENP8/Z-RLRGG-aminoluciferin, luciferase luminescence interference. inhibition, % at 12.5 µM. actives 39% (n = 6,200). shares compounds with SENP7 block;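 active = mean inhibition above about 50% when retested at one dose, limit read from the data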;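 also: plate controls were DMSO wells with completed reaction for no effect and substrate without enzyme for full effect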
* hit, by the source's call; . = not tested or not shown. Hits are enriched below; roughly 3% of the tested compounds scored in any of these assays.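 The calls were made as follows, unless noted: active = mean inhibition above about 50% in the one-dose retest (limit read from the data); inactive = the rest.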

SMILES	SENP8 block-1	C8 TRAIL sens	PPC-1+TRAIL kill	SENP7 block	SENP6 block	SENP8 block-2	SENP8 conf	SENP6 conf	SENP7 conf	Casp3 select	Luc interf
O=c1oc(Nc2cccc(F)c2)nc2ccccc12	-249.1	13.4	2.0	-6.3	5.3	5.3	.	.	.	.	.
c1ccc(C2CSc3ccccc3N2)cc1 (centres undefined)	-13.1	-7.9	.	34.9	71.6*	46.9	4.3	7.8	7.9	23.2	15.0
O=C(N/N=C/c1ccc(Cl)cc1Cl)c1cccc(F)c1	20.1	6.3	8.1	88.4*	88.5*	76.6*	-5.9	10.3	33.4	32.0	6.9
Cc1cccc(/C=N/NC(=O)c2ccc3c(c2)OCCO3)c1O	10.8	75.8*	.	96.5*	93.7*	94.3*	95.5*	98.3*	102.6*	94.3*	65.9*
CC1Cc2cc(/C=C3/SC(=S)NC3=O)ccc2O1 (centres undefined)	21.8	23.3	28.9	2.4	74.2*	67.2*	11.2	76.2*	83.9*	46.7	0.3
COc1cc(/C=N/Nc2ccc(C(=O)O)cc2)cc(OC)c1OC	-133.6	7.5	10.1	70.7*	88.4*	74.3*	87.5*	85.5*	97.8*	80.9*	36.4
CN(CCCCCCCCCCN(C)C(=O)Oc1cccc([N+](C)(C)C)c1)C(=O)Oc1cccc([N+](C)(C)C)c1	14.7	-7.9	.	3.0	1.2	-7.0	.	.	.	.	.
N#Cc1c(C(F)(F)F)cc(-c2ccc(Cl)cc2)[nH]c1=O	-313.1	-0.1	-11.5	22.9	51.5*	68.8*	-25.5	12.8	38.9	15.6	40.8
CC(Nc1ccc(S(=O)(=O)N2CCN(C)CC2)cc1[N+](=O)[O-])c1ccccc1 (centres undefined)	13.4	6.6	.	5.9	0.1	7.9	.	.	.	.	.
COC(=O)CCC(=O)N1CN2CN(C(=O)CCC(=O)OC)CC([N+](=O)[O-])(C2)C1	19.2	-12.6	27.4	8.5	94.8*	-0.3	-26.5	-20.7	-11.2	-11.0	-7.7
CC(C)(C)OC(=O)N1CCC[C@@H]1C(=O)N1CCC[C@@H]1C(=O)NCc1ccccc1Cl	20.5	1.4	.	.	.	.	.	.	.	.	.
CS(=O)(=O)c1cccc(C(=O)Nc2cccc(-c3nc4ccccc4[nH]3)c2)c1	-0.5	22.0	.	96.4*	96.2*	91.0*	96.4*	97.1*	102.2*	47.6	96.2*
CC(C)N(Cc1ccccc1)S(=O)(=O)c1ccc(-n2cccn2)cc1	8.1	-9.9	.	.	.	.	.	.	.	.	.
ClC(=C\c1ccccc1)/C=N/N1CCN(c2ccccn2)CC1	7.9	-15.9	32.8	54.2*	26.2	-13.0	5.0	6.5	17.0	30.6	5.0
O=C(NCc1ccccc1)c1cc2ccc(O)cc2oc1=O	-488.7	-11.2	.	95.8*	95.4*	96.5*	97.7*	98.4*	101.6*	97.6*	97.1*
COc1ccc(Cn2c(O)c(C=Nc3ccccc3)c3ccccc3c2=O)cc1	28.3	-3.5	18.2	19.9	35.5	-1.3	.	.	.	.	.
O=C1N/C(=C\c2nc3ccccc3s2)c2ccccc21	.	.	40.1	98.3*	91.9*	84.1*	32.8	42.1	34.1	37.4	6.0
CCOC(=O)c1ccc(COc2ccc(C(C)C)cc2)o1	-74.5	-9.7	9.8	0.6	-9.0	-6.8	.	.	.	.	.
CC(C)NC(=O)C1(C)CSCC(=O)N1Cc1cccc(F)c1 (centres undefined)	13.4	-8.3	.	.	.	.	.	.	.	.	.
C(=N\Nc1nc2ccccc2[nH]1)/c1ccc2c(c1)OCCO2	-301.3	31.7	34.6	49.9	45.8	34.2	.	.	.	.	.
O=C(NCCS(=O)(=O)N1CCN(c2ccccc2F)CC1)c1cc(=O)c2ccccc2o1	8.6	3.8	.	0.6	5.9	-2.4	.	.	.	.	.
CCc1cc2c(=O)c(-c3ccc4c(c3)OCCO4)coc2cc1OC(=O)c1ccco1	-6.9	71.3*	35.7	73.3*	24.6	1.1	-10.7	-5.1	-0.2	18.0	5.3
Cc1ccc(-c2noc(COC(=O)c3ccco3)n2)cc1	14.8	15.3	.	68.0*	78.2*	62.8*	76.3*	76.3*	94.6*	71.5*	68.1*
Cc1ccc(NC2=C(Cl)C(=O)c3ccccc3C2=O)cc1	1.5	48.3	22.0	.	.	.	.	.	.	.	.
CN=C1S/C(=C\c2cccc(Cl)c2Cl)C(=O)N1C	.	.	.	48.8	76.8*	67.0*	-9.5	41.0	38.3	17.0	11.1
SMILES	SENP8 block-1	C8 TRAIL sens	PPC-1+TRAIL kill	SENP7 block	SENP6 block	SENP8 block-2	SENP8 conf	SENP6 conf	SENP7 conf	Casp3 select	Luc interf
O=C(Nc1ccc2c(c1)CCC2)c1cc(F)cc(F)c1	4.1	4.6	.	77.4*	71.7*	69.7*	39.3	78.2*	95.4*	65.4*	21.9
O=C(Nc1ccc(Cl)cn1)Nc1ccc(Cl)cn1	-0.5	-2.8	8.7	0.3	-5.0	1.1	.	.	.	.	.
COc1cc2c(cc1NC(=O)CN(C)Cc1cccc(OC)c1OC)oc1ccccc12	-2.4	9.5	38.4	-0.1	-5.0	-10.8	.	.	.	.	.
CC(=O)c1sc(NC(=O)c2cnc(Cl)c(Cl)c2)nc1C	-27.5	18.0	.	66.0*	83.6*	76.9*	11.7	54.5*	27.8	91.2*	82.4*
COc1ccc(CNCc2cn(-c3cccc(F)c3)nc2-c2ccc(C)o2)cc1	-126.9	-10.1	20.5	4.0	-3.6	-14.3	.	.	.	.	.
COC(C[C@@H](O)C[C@H](O)COCc1ccccc1)OC	10.5	-6.7	11.5	-1.5	-12.5	-4.7	.	.	.	.	.
Cc1cc(C(=O)Nc2ccc(S(=O)(=O)N3CCCC3)cc2)no1	14.8	1.2	-1.2	-1.6	12.6	-5.0	.	.	.	.	.
COc1ccc(NC(=O)c2sc(SC)nc2N)cc1	13.9	16.4	4.5	51.5*	35.4	22.6	45.2	40.4	74.4*	63.7*	52.0*
Fc1ccc2c(Cl)c(-c3nnc(-c4cccs4)o3)sc2c1	-331.5	33.7	35.9	69.2*	5.9	-9.6	1.9	7.6	25.1	13.6	2.9
CCCNC(=O)C1CC(=O)N(c2ccc(OCc3ccc(F)cc3)cc2)C1 (centres undefined)	6.2	29.2	.	87.7*	86.8*	87.2*	43.7	55.9*	70.9*	94.4*	15.2
Cc1ccc2c(c1)nnn2C1CCN(CC(=O)N2CCN(c3ccc(F)cc3)CC2)CC1	10.0	-1.9	-18.4	63.5*	-9.0	2.6	8.2	6.9	2.2	0.2	4.8
